Among the data in ChEMBL document CHEMBL4513139, “CO-ADD screening of University of Strathclyde (UK) compounds” are Inhibition values, retold here.

One experiment relates to Staphylococcus aureus. The conditions noted are these: Concentration 32 ug.mL-1; ASSAY_TEST Inhibition of Bacterial Growth; detection method Absorption (OD600); MEDIA CAMHB; plate type 384well; NBS; CORNING #3640; time 18 hr.
In the next experiment the test system is Escherichia coli. The conditions noted are these: Concentration 32 ug.mL-1; ASSAY_TEST Inhibition of Bacterial Growth; detection method Absorption (OD600); MEDIA CAMHB; plate type 384well; NBS; CORNING #3640; time 18 hr.

Potency and affinity values are given separately.

`CCOC(=O)c1cc(NC(=O)c2cc(NC(=O)c3nc(N)sc3CCC(C)C)cn2C)cn1C`: the Inhibition was 16.22% in the experiment on Staphylococcus aureus and -10.89% in the experiment with Escherichia coli.
For `CN(C)CCCNC(=O)c1cc(NC(=O)c2cc(NC(=O)CCC(=O)O)cn2C)cn1C.O=C(O)C(F)(F)F` the same measures were 5.68% and -8.32%.
For `Cc1ncc(CNc2ccc(F)cc2)c(N)n1` the same measures were 25.09% and -15.16%.
For `COC(=O)CCC(=O)Nc1cc(C(=O)Nc2cc(C(=O)NCCC(=N)N)n(C)c2)n(C)c1.O=C(O)C(F)(F)F` the same measures were 0.86% and -6.39%.
For `COc1cccc(C(=N)Nc2cc(C(=O)Nc3cc(C(=O)NCCC(=N)N)n(C)c3)n(C)c2)c1.O=C(O)C(F)(F)F.O=C(O)C(F)(F)F`, the Inhibition in the experiment on Staphylococcus aureus turned out to be 96.74%; in the experiment with Escherichia coli, 3.74%.
For `Cn1cc(NC(=O)c2cc(NC(=O)c3ccc(/C=C/c4cccc(F)c4)cc3)cn2C)cc1C(=O)NCCN1CCOCC1.O=C(O)C(F)(F)F` the same measures were 33.99% and -7.74%.
For `Cc1ncc(CO)c(N)n1` the same measures were 1.81% and -19.21%.
For `COC(=O)CCC(=O)Nc1cc(C(=O)Nc2cc(C(=O)NCCCN(C)C)n(C)c2)n(C)c1.O=C(O)C(F)(F)F` the same measures were 5.2% and -12.96%.
Turning to `CC(C)c1sc(NC(=O)c2cc(NC(=O)c3cc(NC(=O)c4cnc(Cl)c(Cl)c4)cn3C)cn2C)nc1C(=O)NCCCN(C)C.O=C(O)C(F)(F)F`, the Inhibition with Staphylococcus aureus was 50.09%; in the experiment with Escherichia coli it was -19.66%.
As to `CC(=N)Nc1cc(C(=O)Nc2cc(C(=O)Nc3cc(C(=O)NCCN4CCOCC4)n(C)c3)n(C)c2)n(C)c1.O=C(O)C(F)(F)F.O=C(O)C(F)(F)F`, the values for the Inhibition with Staphylococcus aureus and in the experiment on Escherichia coli were 23.57% and -8.61%, respectively.
For `COC(=O)c1ccc(C(=O)Nc2cc(C(=O)Nc3cc(C(=O)NCCC(=N)N)n(C)c3)n(C)c2)cc1.O=C(O)C(F)(F)F` the same measures were 12.34% and -18.97%.
For `CCOC(=O)c1cc(NC(=O)c2cc(NC(=O)c3sc(N)nc3C(F)(F)F)cn2C)cn1C` the same measures were 23.52% and -5.76%.
For `CC(C)CCc1sc(NC(=O)c2cc(NC(=O)c3ccc(/C=C/c4cc5ccccc5nc4On4nnc5ccccc54)cc3)cn2C)nc1C(=O)NCCN1CCOCC1.O=C(O)C(F)(F)F` the same measures were -16.43% and -13.53%.
Take `CC(C)c1sc(N)nc1C(=O)Nc1cc(C(=O)Nc2cc(C(=O)NCCN3CCOCC3)n(C)c2)n(C)c1.O=C(O)C(F)(F)F`: the Inhibition with Staphylococcus aureus is recorded as 1.1%; in the experiment with Escherichia coli it was -18.06%.
For `CC(C)CCc1sc(N)nc1C(=O)Nc1cc(C(=O)Nc2cc(C(=O)NCCN3CCOCC3)n(C)c2)n(C)c1.O=C(O)C(F)(F)F` the same measures were 26.32% and -8.65%.
In the case of `CC(C)CCc1sc(NC(=O)c2cc(NC(=O)c3cc(NC(=O)c4ccc(C(=O)O)cc4)cn3C)cn2C)nc1C(=O)NCCCN(C)C.O=C(O)C(F)(F)F`, the Inhibition is reported as 8.57% with Staphylococcus aureus and -17.53% in the experiment with Escherichia coli.
For `Cc1ncc(CNc2ccccc2F)c(N)n1` the same measures were 17.82% and -3.65%.
For `Cn1cc(NC(=O)c2cc(NC(=O)CCC(=O)O)cn2C)cc1C(=O)NCCN1CCOCC1.O=C(O)C(F)(F)F` the same measures were -10.46% and -3.43%.
For `CC(=O)Nc1cc(C(=O)Nc2cc(C(=O)Nc3cc(C(=O)NCCCN(C)C)n(C)c3)n(C)c2)n(C)c1.O=C(O)C(F)(F)F` the same measures were 20.29% and -5.37%.
On to `CN(C)CCCNC(=O)c1cc(NC(=O)c2cc(NC(=O)c3cc(NC(=N)c4ccccc4)cn3C)cn2C)cn1C.O=C(O)C(F)(F)F.O=C(O)C(F)(F)F`, for which the Inhibition with Staphylococcus aureus was 0.44%; with Escherichia coli, -15.33%.
For `Cc1ncc(Cn2cc(CO)nn2)c(N)n1` the same measures were 15.8% and -17.13%.

By Inhibition is commonly meant the change of the read-out against control, counted positive when it falls.
